A short description of assay [1]: StAR promoter reporter inhibitors, counter-screen for LRH-1 inverse agonist project, cell-based, luminescence, high throughput (AID 651611; in the data active = inhibition above about 28%). The conditions noted are these: StAR promoter luciferase reporter counterscreen, at 3.6 µM, active compounds read high.
Assay [2] deals with Nuclear receptor subfamily 5 group A member 2 (Homo sapiens) (UniProt O00482). Kind of assay: LRH-1 (NR5A2) inverse agonists, retest, confirmation, cell-based, luminescence (AID 651613).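 Note: HEK293T cells co-transfected with LRH-1 and StAR promoter luciferase reporter; 0% = vehicle wells and 100% = parental cells lacking receptor.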 The conditions noted are these: cell-based LRH-1 luciferase reporter, inverse agonism; at 3.6 µM; active compounds read high.
The target of assay [3] is Steroidogenic factor 1 (Homo sapiens) (UniProt Q13285). Kind of assay: SF1 (NR5A1) inverse agonists, counter-screen for LRH-1 inverse agonist project, cell-based, luminescence, high throughput (AID 651614; in the data active = inhibition above about 44%;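 note: cells cotransfected with StAR promoter reporter and SF1 expression vector; 0% = vehicle on cells with receptor and 100% = vehicle on cells lacking receptor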). The conditions noted are these: cell-based SF1 luciferase reporter, at 3.6 µM, active compounds read high.
Assay [4] is described as follows: VP16 transactivation reporter inhibitors, counter-screen for LRH-1 inverse agonist project, cell-based, luminescence, high throughput (AID 651615; in the data active = inhibition above about 33%). The conditions noted are these: Gal4-VP16 luciferase reporter cells, at 3.6 µM, active compounds read high.

Values without a mark were called inactive. Activity calls are given as the source filed them. Cut-off read from the data, not from the text of the source, unless noted: active = inhibition above about 42%; inactive = the rest.

Sequence of Steroidogenic factor 1 (Homo sapiens) (Q13285 whole entry, looked up, the tested form may be a part): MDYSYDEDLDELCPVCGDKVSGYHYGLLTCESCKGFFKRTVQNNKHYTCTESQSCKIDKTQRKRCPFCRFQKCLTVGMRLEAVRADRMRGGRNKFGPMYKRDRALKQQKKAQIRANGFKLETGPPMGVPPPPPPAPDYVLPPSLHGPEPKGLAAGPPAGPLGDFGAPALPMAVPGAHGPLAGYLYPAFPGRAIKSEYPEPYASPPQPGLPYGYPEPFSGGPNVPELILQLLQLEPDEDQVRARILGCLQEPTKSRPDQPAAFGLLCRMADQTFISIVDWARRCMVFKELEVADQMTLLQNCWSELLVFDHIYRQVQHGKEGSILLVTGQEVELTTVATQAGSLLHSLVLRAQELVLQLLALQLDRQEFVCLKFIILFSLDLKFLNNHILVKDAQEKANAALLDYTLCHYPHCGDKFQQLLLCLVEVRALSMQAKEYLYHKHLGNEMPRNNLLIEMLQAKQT
Sequence of Nuclear receptor subfamily 5 group A member 2 (Homo sapiens) (O00482 whole entry, looked up): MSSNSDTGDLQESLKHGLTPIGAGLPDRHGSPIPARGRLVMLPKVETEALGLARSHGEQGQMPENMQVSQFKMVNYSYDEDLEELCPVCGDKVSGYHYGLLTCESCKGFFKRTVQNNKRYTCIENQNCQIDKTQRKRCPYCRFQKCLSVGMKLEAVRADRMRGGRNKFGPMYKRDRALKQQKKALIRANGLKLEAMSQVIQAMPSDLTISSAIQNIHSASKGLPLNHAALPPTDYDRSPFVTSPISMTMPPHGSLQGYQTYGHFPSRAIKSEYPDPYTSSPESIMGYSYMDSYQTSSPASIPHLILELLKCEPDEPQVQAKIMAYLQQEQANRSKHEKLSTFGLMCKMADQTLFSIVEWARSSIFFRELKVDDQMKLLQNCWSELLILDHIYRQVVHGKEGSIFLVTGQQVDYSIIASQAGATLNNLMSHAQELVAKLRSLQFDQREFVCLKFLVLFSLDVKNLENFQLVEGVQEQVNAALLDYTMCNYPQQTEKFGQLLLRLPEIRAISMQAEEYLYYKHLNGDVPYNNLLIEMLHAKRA

Consider `Cc1cccc(-n2ncc3c2CCCC3NC(=O)C2(C(N)=O)CC2)c1C` (centres undefined), for which the inhibition in assay [1] is 16.4%; in assay [2], 55% (active); in assay [3], 48.4% (active); in assay [4] it was 50% (active).

`Cc1ccc(NC(=O)COC(=O)CCC2CCCC2)c(Br)c1`: the inhibition was 5.75% in assay [1], 40.9% in assay [2], 46.2% (active) in assay [3] and -5.49% in assay [4].

On to `CCCc1nnc2n1N=C(c1ccc(OC)c(OC)c1)CS2`, for which the inhibition in assay [1] is 4.71%; in assay [2], 38.7%; in assay [3], 26.3%; in assay [4], -24.8%.

`O=C(Cn1ncc2c([nH]c3ccccc32)c1=O)Nc1ccc(CN2CCCCC2)cc1`: the inhibition is 5.26% in assay [1], 60.9% (active) in assay [2], 62.4% (active) in assay [3] and -4.27% in assay [4].

As to `CC(CCc1ccccc1)NC(=O)COc1ccc(S(=O)(=O)N2CCOCC2)cc1[N+](=O)[O-]` (centres undefined), the inhibition was -7.62% in assay [1], 35.2% in assay [2], 31.7% in assay [3] and 24.5% in assay [4].

Regarding `CCOc1ccc(NC(=O)CSc2nc3[nH]ncc3c(=O)[nH]2)cc1`, the inhibition in assay [1] is 8.84%; in assay [2] it was 56.8% (active); in assay [3], 43.5% (active); in assay [4], -6.78%.

As for `CC(=O)N1CCc2c(sc(NC(=O)CCS(=O)(=O)c3ccc(C)cc3)c2C#N)C1`, the inhibition is 11.7% in assay [1], 52.5% (active) in assay [2], 43.6% (active) in assay [3] and -1.4% in assay [4].

Turning to `O=C1C(=C(I)I)c2ccccc2-c2ccccc21`, the inhibition in assay [1] was 2.21%; in assay [2], 10.4%; in assay [3] it was -21.6%; in assay [4], -39.2%.

In the case of `CCOc1cc(/C=N/n2nnnc2N)ccc1OCc1c(C)no[n+]1[O-]`, the inhibition was 12.5% in assay [1], 53.2% (active) in assay [2], 56.4% (active) in assay [3] and -7.92% in assay [4].

With `CCOc1ccc(NC(=O)COC(=O)c2cc([N+](=O)[O-])ccc2N2CCOCC2)cc1`, the inhibition in assay [1] was 6.26%; in assay [2], 55.9% (active); in assay [3] it was 50.6% (active); in assay [4], -1%.

`O=C(c1ccc([N+](=O)[O-])o1)N1CCN(c2nc3c(F)cc(F)cc3s2)CC1`: the inhibition was -14.9% in assay [1], 60.2% (active) in assay [2], 60.4% (active) in assay [3] and -0.11% in assay [4].

For the molecule `CCc1c(O)nc(SCC(=O)Nc2ccccc2C)n(-c2ccc(C)cc2)c1=O`, the inhibition in assay [1] was 14.4%; in assay [2], 56.4% (active); in assay [3], 66% (active); in assay [4], -1.84%.

Take `Cc1cc(S(=O)(=O)NCc2ccncc2)c(C)cc1Br`: the inhibition in assay [1] was -10.6%; in assay [2], 39%; in assay [3] it was 38.6%; in assay [4] it was 41.4% (active).

Take `O=C(NCc1cccnc1)c1cccc2c1C(=O)N(C1CCCCC1)C2`: the inhibition in assay [1] was 12.8%; in assay [2], 48.5% (active); in assay [3], 51.5% (active); in assay [4], -8.24%.

On to `Cc1cc(OCC(=O)N2CCC(O)CC2)c2c(C)cc(=O)oc2c1`, for which the inhibition in assay [1] was 5.07%; in assay [2] it was 44.8% (active); in assay [3] it was 35.2%; in assay [4], -6.7%.

As for `CCc1ccccc1NC(=O)CSc1nnc(Cn2nnc3ccccc32)n1C`, the inhibition was 5.04% in assay [1], 53% (active) in assay [2], 48.2% (active) in assay [3] and -5.32% in assay [4].

Regarding `CCCCSc1nc(SCC(=O)NCc2ccco2)c2c3c(sc2n1)COC(C)(CC)C3` (centres undefined), the inhibition in assay [1] was 4.87%; in assay [2] it was 53.8% (active); in assay [3] it was 44.6% (active); in assay [4], -1.29%.

With `COc1ccc(S(=O)(=O)Nc2ccc3c(c2)n(C)c(=O)n3C)cc1F`, the inhibition in assay [1] was 19.6%; in assay [2], 46.2% (active); in assay [3], 52.1% (active); in assay [4], 7.89%.

For the molecule `O=[N+]([O-])c1ccc(N2CCCC2)cc1N1CCCC1`, the inhibition in assay [1] was 9.77%; in assay [2], 56.8% (active); in assay [3], 60.4% (active); in assay [4], 8.32%.

On to `Cc1csc(=O)n1CCC(=O)OCC(=O)Nc1ccc(N2CCOCC2)cc1`, for which the inhibition in assay [1] was -7.54%; in assay [2] it was 54.1% (active); in assay [3], 44.2% (active); in assay [4] it was -3.02%.

Regarding `CS(=O)(=O)c1ccc(-c2cc(NC=O)c3ncc(-c4ccc(F)cc4)n3c2)cc1`, the inhibition in assay [1] was 13.9%; in assay [2] it was 56% (active); in assay [3] it was 55% (active); in assay [4], 1.21%.

In the case of `CCN1CCN(c2ccc(S(=O)(=O)N3CCCCC3)cc2NC(=O)/C=C/c2ccc([N+](=O)[O-])cc2)CC1`, the inhibition was 0.06% in assay [1], 61.8% (active) in assay [2], 49.4% (active) in assay [3] and 3.5% in assay [4].

As to `Cc1cc(SC#N)cc(C)c1NC(=O)CCl`, the inhibition in assay [1] is 27.4%; in assay [2], 52.8% (active); in assay [3], 50.9% (active); in assay [4], -31.6%.

Consider `CCCn1c(NC(=O)c2ccc([N+](=O)[O-])o2)nc2ccccc21`, for which the inhibition is 18.9% in assay [1], 51.3% (active) in assay [2], 21.2% in assay [3] and -2.27% in assay [4].

Consider `CC(=O)Nc1ccc(NC(=O)CSc2nnc(NC(=O)C3CC3)s2)cc1`, for which the inhibition in assay [1] is 1.23%; in assay [2] it was 49.6% (active); in assay [3], 48.2% (active); in assay [4], -1.05%.

Take `COc1ccc(NC(=O)CSc2ccc3c(c2)OCCO3)cc1`: the inhibition in assay [1] was 2.27%; in assay [2], 63.5% (active); in assay [3], 56.7% (active); in assay [4], -4.1%.
